Experimental data taken from publication PMC5540273 (PLoS ONE, 2017).

Test system: T1, RSK1(Kin.Dom.1-N-terminal)
T1 construct: gene RPS6KA1
Conditions: concentration: 1 μM,replicates: in singlicate; n = 1
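Also: KINOMEscan kinase panel screen.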

SMILES | %Inh
NC(=O)Nc1sc(-c2ccc(F)cc2)cc1C(N)=O [GW789449] | 54%
NC(=O)c1ccc(-c2cc3ncnc(SCC(=O)O)c3s2)cc1 | 0%
Cc1n[nH]c2cc(Nc3ccnc(Nc4cccc(CN5CCOCC5)c4)n3)ccc12 [GW682569] | 3%
O=c1[nH]cc(-c2ccc(O)cc2)c2sc(-c3ccncc3)cc12 [GSK1033723] | 10%
COC(=O)Nc1nc2cc(Oc3ccc(NC(=O)Nc4cc(C(F)(F)F)ccc4Cl)cc3)ccc2[nH]1.Cl [GW697465] | 0%
O=C1NCCc2[nH]c(-c3ccncc3)cc21 | 4%
Cl.Cl.NC[C@H](CC1CCCCC1)NC(=O)c1ccc(-c2ccnc3[nH]ccc23)s1 [GSK1581428] | 23%
CC(=O)Nc1nc2cnc(Nc3cc(NC(=O)c4cccc(CC(C)(C)C#N)c4)ccc3C)nc2s1 | 5%
O=C(Nc1ccc(Oc2ccc3nc(NC(=O)C4CC4)cn3n2)c(F)c1)c1cccn(-c2ccccc2)c1=O | 0%
CC(=O)Nc1ccc(-c2cc3ncnc(SCC(=O)O)c3s2)cc1 | 0%
COC(=O)c1cccc(NC(=O)NC2CCN(c3ccnc(NCc4ccc(F)cc4)n3)CC2)c1 [GSK1379860] | 18%
COc1ccc(Nc2nccc(N3CCC(NC(=O)c4cccc(C#N)c4)C3)n2)cc1 (centres unmarked) [GSK1379730] | 0%
Cn1ccc2ncnc(Oc3ccc(NC(=O)Nc4cncc(C(F)(F)F)c4)c(Cl)c3)c21 | 0%
Cn1ccc2ncnc(Oc3ccc(NC(=O)Nc4cnn(C(C)(C)C)c4)c(Cl)c3)c21 | 0%
COc1cccc(C2=C(Nc3cccc(Cl)c3)C(=O)NC2=O)c1 [SB-341556] | 28%
Cn1ccc2ncnc(Oc3ccc(NC(=O)Nc4cccc(C(F)(F)F)c4)c(F)c3)c21 | 0%
CC(C(=O)NC1CCN(c2ccnc(Nc3ccc(F)cc3)n2)C1)c1ccc(Cl)cc1 (centres unmarked) [GSK1379713] | 0%
O=C(NCC1CC1)c1ccc(-c2cc(C(=O)NC3CC3)ccc2F)cc1 [GW810445] | 0%
Cc1cccc2c(-c3ccncc3)c(-c3ccc(F)cc3)nn12.Cl [GW461487] | 11%
c1ccc(Oc2ccc(Nc3ccnc4ccc(-c5ccccn5)cc34)cc2)cc1 [GW407034] | 10%
O=C(Nc1ccccc1)c1cccc(Oc2ccc3nccn3n2)c1 | 0%
Cc1ccc2c(-c3ccnc(Nc4ccc(C(F)(F)F)cc4)n3)cnn2n1 [GW819776] | 19%
CC(C)c1nc(-c2cccc(NS(=O)(=O)c3ccccc3)c2)c(-c2ccnc(Nc3ccc4c(c3)CN(C)CC4)n2)s1 [GSK1649598] | 73%
CN(c1ccccc1CNc1nc(Nc2ccc3c(c2)CC(=O)N3)ncc1C(F)(F)F)S(C)(=O)=O | 86%
CCn1c(-c2nonc2N)nc2cncc(Br)c21 [SB-738004] | 0%

Test system: T2, RSK1(Kin.Dom.2-C-terminal)
T2 construct: gene RPS6KA1
Conditions: concentration: 1 μM,replicates: in singlicate; n = 1

SMILES | %Inh
Cc1ccn2nc(-c3ccc(F)cc3)c(-c3ccncc3)c2c1.Cl [GW457859] | 44%
CS(=O)c1ccc(-c2coc3ccc(-c4n[nH]c(=O)o4)cc23)cc1 (centres unmarked) | 36%
C[C@@H](Oc1cc(-n2cnc3cc(-c4cnn(C)c4)ccc32)sc1C(N)=O)c1ccccc1Cl [GSK580432] | 0%
CN1CCN(CCCNc2nccc(-c3c(-c4ccc(F)cc4)nn4cc(C(N)=O)ccc34)n2)CC1 [GW622475] | 63%
C[C@@H](Oc1cc(-n2cnc3ccc(-c4ccncc4)cc32)sc1C(N)=O)c1ccccc1Cl [GSK483724] | 0%
CS(=O)(=O)c1cccc(CNc2nc(Nc3ccc4c(c3)[C@@H]3C[C@@H]4CNC3=O)ncc2C(F)(F)F)c1 | 7%
COc1cc(Nc2nccc(N3CCC(NC(=O)c4cccc(C#N)c4)C3)n2)cc(OC)c1OC (centres unmarked) [GSK1379751] | 0%
COc1cccc(OC)c1C(=O)Nc1cccc(-c2nn3ccccc3c2-c2ccnc(Nc3cccc(F)c3)n2)c1 [GSK361065] | 0%
O=C(NOCC1CC1)c1cc(Br)c(F)c(F)c1Nc1ccc(I)cc1Cl | 38%
CNC(=O)c1ccccc1Nc1nc(Nc2cccc(CS(C)(=O)=O)c2)ncc1C.O=CO [GSK1520489] | 43%
C[C@@H]1CNc2c(sc3ccc4nc(-c5ccc(O)cc5)ccc4c23)C(=O)N1 | 12%
O=C(Nc1cccc(Oc2ccc3nccn3n2)c1)Nc1cccc(C(F)(F)F)c1 | 9%
NC(=O)Nc1sc(-c2ccc(F)cc2)cc1C(N)=O [GW789449] | 33%
NC(=O)c1ccc(-c2cc3ncnc(SCC(=O)O)c3s2)cc1 | 0%
Cc1n[nH]c2cc(Nc3ccnc(Nc4cccc(CN5CCOCC5)c4)n3)ccc12 [GW682569] | 28%
O=c1[nH]cc(-c2ccc(O)cc2)c2sc(-c3ccncc3)cc12 [GSK1033723] | 0%
COC(=O)Nc1nc2cc(Oc3ccc(NC(=O)Nc4cc(C(F)(F)F)ccc4Cl)cc3)ccc2[nH]1.Cl [GW697465] | 0%
O=C1NCCc2[nH]c(-c3ccncc3)cc21 | 35%
Cl.Cl.NC[C@H](CC1CCCCC1)NC(=O)c1ccc(-c2ccnc3[nH]ccc23)s1 [GSK1581428] | 12%

SMILES | %Inh
CC(=O)Nc1nc2cnc(Nc3cc(NC(=O)c4cccc(CC(C)(C)C#N)c4)ccc3C)nc2s1 | 0%
O=C(Nc1ccc(Oc2ccc3nc(NC(=O)C4CC4)cn3n2)c(F)c1)c1cccn(-c2ccccc2)c1=O | 0%
CC(=O)Nc1ccc(-c2cc3ncnc(SCC(=O)O)c3s2)cc1 | 25%
COC(=O)c1cccc(NC(=O)NC2CCN(c3ccnc(NCc4ccc(F)cc4)n3)CC2)c1 [GSK1379860] | 0%
COc1ccc(Nc2nccc(N3CCC(NC(=O)c4cccc(C#N)c4)C3)n2)cc1 (centres unmarked) [GSK1379730] | 0%
Cn1ccc2ncnc(Oc3ccc(NC(=O)Nc4cncc(C(F)(F)F)c4)c(Cl)c3)c21 | 0%
Cn1ccc2ncnc(Oc3ccc(NC(=O)Nc4cnn(C(C)(C)C)c4)c(Cl)c3)c21 | 27%
COc1cccc(C2=C(Nc3cccc(Cl)c3)C(=O)NC2=O)c1 [SB-341556] | 24%
Cn1ccc2ncnc(Oc3ccc(NC(=O)Nc4cccc(C(F)(F)F)c4)c(F)c3)c21 | 0%
CC(C(=O)NC1CCN(c2ccnc(Nc3ccc(F)cc3)n2)C1)c1ccc(Cl)cc1 (centres unmarked) [GSK1379713] | 0%
O=C(NCC1CC1)c1ccc(-c2cc(C(=O)NC3CC3)ccc2F)cc1 [GW810445] | 3%
Cc1cccc2c(-c3ccncc3)c(-c3ccc(F)cc3)nn12.Cl [GW461487] | 51%
c1ccc(Oc2ccc(Nc3ccnc4ccc(-c5ccccn5)cc34)cc2)cc1 [GW407034] | 0%
O=C(Nc1ccccc1)c1cccc(Oc2ccc3nccn3n2)c1 | 100%
Cc1ccc2c(-c3ccnc(Nc4ccc(C(F)(F)F)cc4)n3)cnn2n1 [GW819776] | 8%
CC(C)c1nc(-c2cccc(NS(=O)(=O)c3ccccc3)c2)c(-c2ccnc(Nc3ccc4c(c3)CN(C)CC4)n2)s1 [GSK1649598] | 44%
CN(c1ccccc1CNc1nc(Nc2ccc3c(c2)CC(=O)N3)ncc1C(F)(F)F)S(C)(=O)=O | 0%
CCn1c(-c2nonc2N)nc2cncc(Br)c21 [SB-738004] | 38%
